This is a sample that favours compounds with a hit; in the whole collection about 3.6% have one here.
Pf apPOL block: Pf-apPOL DNA polymerase inhibition. Recombinant Pf-apPOL, molecular beacon fluorescence, 1.5 h. inhibition, % at 10 µM. hit rate 0.25% among 210,000. AID 1794808
mHTT-CaM PPI inh: disrupts binding of mutant huntingtin to calmodulin; hit rate 3.6% among 190,000; AlphaScreen His-mHTT/GST-CaM binding, luminescence; inhibition, % at 15 µM
Numbers stand for hits; - = inactive; . = no result shown. Rule as the data show it: active = inhibition above about 50%; inactive = the rest.

SMILES | Pf apPOL block | mHTT-CaM PPI inh
CCn1cc(Cl)c(C(=O)N(C)CC2(C)CCOCC2)n1 | - | -
CCOc1ccc(C(=O)N2CCC(n3cnc4ccc(C)cc43)CC2)cc1 | - | 77
COC(=O)C(C)Oc1ccc2c(c1)OC(=Cc1ccc(OC)c(OC)c1OC)C2=O (stereo not drawn) | - | -
CC1=NN(c2nc(-c3ccc(C#N)cc3)cs2)C(=O)C1 | - | -
Cc1ccccc1OCC(=O)N1CCN(C2=CC3=NC(C)CN3C=N2)CC1 (stereo not drawn) | - | 91
O=C1CC(c2cccs2)CC2=C1C(c1ccc(Cl)c(Cl)c1)Nc1ccccc1N2 (stereo not drawn) | - | 77.0
O=C1Nc2ccccc2S/C1=C\C(=O)N1CCN(c2ccc(F)cc2)CC1 | - | -
CCN1CCN(C(=O)c2cnn(-c3ccccc3C)c2-c2ccccc2)CC1 | - | -
CSC1=NSC2=NC(=O)/C(=C\c3ccc([N+](=O)[O-])o3)C(=N)N12 | - | 100
COc1ccc2nc(SCC(=O)Nc3ccc(Cl)cc3Cl)[nH]c2c1 | - | -
COc1cc(OC)cc(N2CCN(C(=O)CC(C)C)C(C)C2=O)c1 (stereo not drawn) | - | -
O=C1Nc2ccc(Br)cc2/C1=C/c1ccc([N+](=O)[O-])o1 | - | 71
CC(=O)Nc1cccnc1-c1ccc(C(=O)Nc2cccc(Cl)c2C)cc1 | - | -
COc1ccc(/C=C2\C(C)=C(C#N)c3nc(N)c(C#N)c(C)c32)cc1 | - | -
COc1cc(OC)c(CNc2ccc([N+](=O)[O-])cc2C)cc1Br | - | -
CC(Oc1ccccc1)C(=O)N1CCN(CCNC(=O)c2ccsc2)CC1 (stereo not drawn) | - | -
CCCCN(CC)S(=O)(=O)c1ccc(C(=O)Nc2nnc(-c3ccccc3OC)o2)cc1 | - | 52
COc1cc(C2C(C#N)=C(N)Oc3c2oc(CO)cc3=O)cc(OC)c1OC (stereo not drawn) | - | -
Cc1cccc(CNC2=NCCNC23CCN(S(=O)(=O)c2ccccc2)CC3)c1 | - | -
CN(C)c1cccc(OCc2noc(-c3cccc(Cl)c3)n2)c1 | - | 62
COc1ccccc1NC(=O)c1ccccc1[N+](=O)[O-] | - | -
C=CCSc1nnc2c(n1)OC(c1ccc(OC)cc1OC)N(C(C)=O)c1ccccc1-2 (stereo not drawn) | - | -
CC(=O)N1c2ccc(S(=O)(=O)N3c4ccc(F)cc4CCC3C)cc2CC1C (stereo not drawn) | - | -
O=C(NCc1cccc(F)c1)C1CCN(c2nn3c(=O)c4c(nc3s2)CCCC4)CC1 | - | -
COc1ccc(/C=C2\C(=O)Nc3ccc(Br)cc32)c(OC)c1OC | - | 100
SMILES | Pf apPOL block | mHTT-CaM PPI inh
O=[N+]([O-])c1cc(C=Nc2c(-c3ccco3)nc3ccccn23)ccc1Cl | - | -
COc1ccc(-c2csc(Nc3ccc(C)c(C)c3)n2)cc1F | - | 52.0
COc1cccc(OCC(O)CN(C)C2CCCCC2)c1 (stereo not drawn) | - | -
O=C(Cc1nc(-c2ccccn2)n[nH]1)Nc1cc(F)ccc1F | - | 95
O=[N+]([O-])c1ccccc1/C=C/CN1CCN(c2ccc(F)cc2)CC1 | - | -
COc1ccccc1-c1nc(C2CCN(C(=O)c3ccccc3)CC2)no1 | - | -
COc1ccc(Br)cc1C1Nc2ccc3ncccc3c2C2=C1C(=O)CC(C)(C)C2 (stereo not drawn) | - | 53
Oc1c(C(Nc2cccc(C(F)(F)F)c2)c2cccnc2)ccc2cccnc12 (stereo not drawn) | - | 99.0
Cc1ccc(C)c(CNc2ccc3[nH]ncc3c2)c1 | - | 75
COc1cccc(CNc2ccc3cn[nH]c3c2)c1OC | - | 54
CCc1onc(C)c1C1CCCN1C(=O)c1cccs1 (stereo not drawn) | - | -
CSc1nnc2c(n1)OC(c1cc3c(cc1Cl)OCO3)N(C(C)=O)c1ccccc1-2 (stereo not drawn) | - | 78
Cc1cc(NC(=O)c2nn(-c3ccc(Cl)cc3)c(=O)c3ccccc23)no1 | - | -
Cc1cc(O)c(C(c2cccnc2)c2c(O)cc(C)oc2=O)c(=O)o1 | - | -
O=S(=O)(c1ccc(Cl)c(S(=O)(=O)N2CCOCC2)c1)N1CCOCC1 | - | -
CC(C)(C)CC(=O)Nc1nnc2ccccn12 | - | -
O=c1[nH]c2ccccc2nc1Cc1ccc(Br)s1 | - | -
CCCC1Nc2c(C(=O)O)ccc([N+](=O)[O-])c2C2C=CCC12 (stereo not drawn) | - | -
Cc1ccc(C2Nc3ccccc3NC3=C2C(=O)CC(c2ccccc2F)C3)cc1 (stereo not drawn) | - | -
O=C(Nc1ccc(N2CCCN(Cc3cccc(F)c3)C2=O)cc1)c1cccs1 | - | -
CCN(CC)S(=O)(=O)c1ccc(C(=O)Nc2nnc(-c3ccc(OC)cc3OC)o2)cc1 | - | -
COc1ccc(C(C)=NOC(=O)c2sc3ccccc3c2Cl)cc1CN1CCOCC1 | - | .
Cc1c(Cl)cccc1NC(=O)CCN1CCN(C/C=C/c2ccccc2)CC1 | - | 50
Cn1cc(C(C2=C(O)CC(C)(C)CC2=O)C2=C(O)CC(C)(C)CC2=O)cn1 | . | -
CCc1ccc(C(=O)N2CCC(Cc3nnc(-c4ccccc4)o3)CC2)cc1 | - | -
SMILES | Pf apPOL block | mHTT-CaM PPI inh
O=C(Nc1c2c(nn1-c1ccc(F)cc1)CS(=O)C2)c1ccco1 (stereo not drawn) | - | -
COCC(C)(O)CNC(=O)c1cccc(OC)c1OC (stereo not drawn) | - | -
C=C(C)COc1ccc2c(c1)OC(=Cc1cc(OC)ccc1OC)C2=O | - | -
COc1ccccc1-c1ccc2oc(C3CCCN3C(=O)C(C)C)nc2c1 (stereo not drawn) | - | -
CC(C)(Oc1ccc(Cl)cc1)C(=O)N1CC(c2nc(-c3ccccn3)no2)C1 | - | -
O=C(c1ccccc1)N1CCC(n2nc(-c3ccsc3)ccc2=O)CC1 | - | 99
COCCNC(=O)c1ccc(N(Cc2ccc(C)cc2)S(C)(=O)=O)cc1 | - | -
Clc1ccc(C2CC(c3ccc(Br)cc3)Nc3ncnn32)cc1 (stereo not drawn) | - | 59.0
CC(C)C(C(=O)O)N1C(=O)C(=Cc2ccccc2)SC1=S (stereo not drawn) | - | -
CCC(=O)Nc1ccccc1Cl | - | -
COc1ccc(CNC(=O)c2nc(C)n(C3CCN(C(C)=O)CC3)c2C)cc1OC | - | -
O=C(NCc1ccc(Cl)cc1)NCC1CC(=O)N(Cc2ccc(F)cc2)C1 (stereo not drawn) | - | -
COC[C@@H]1CCCN1c1ccc2c(c1)O[C@@H](COCc1ccccc1)CN([C@@H](C)c1ccccc1)S2(=O)=O | - | -
N#CC(=Cc1[nH]c2ccccc2c1O)C(N)=NCCc1ccccc1 | - | -
COc1ccc(C(CCN2CCN(c3ccccc3)CC2)c2c(O)cc(OC)cc2OC)cc1 (stereo not drawn) | - | 72
CN(C)c1ccc(/C=C/c2cc(/C=C/c3ccc(N(C)C)cc3)[n+]3nn(C)nc3n2)cc1 | - | 100
O=C1CSC(c2ccc3c(c2)OCO3)N1c1ccc(Oc2ccccc2)cc1 (stereo not drawn) | - | 100.0
CCc1ccc(NS(=O)(=O)c2cc(Br)cc3c2N(C(=O)C2CC2)CC3)cc1 | - | -
CCN(CC)CCC(c1ccc(N(C)C)cc1)c1c(O)cc(OC)cc1OC (stereo not drawn) | - | 70
O=C(NCc1ccc(F)cc1)c1ccc(NC(=O)N2CC3CCCN3c3ccccc32)cc1 (stereo not drawn) | - | 54.1
COc1ccc(OC(NC(=O)c2cccc([N+](=O)[O-])c2)C(Cl)(Cl)Cl)cc1 (stereo not drawn) | - | -
Cc1ccc(C2C(C#N)=C(N)Oc3n[nH]c(-c4ccccc4)c32)s1 (stereo not drawn) | - | -
O=S(=O)(Cc1ccc(C(F)(F)F)cc1)c1c[nH]c2ccccc12 | - | -

Compound activity: PubChem BioAssay, University of Kansas High Throughput Screening Laboratory
